Test [1] can be described thus: resazurin metabolic signal in HepG2 cells – cell-based, resazurin fluorescence, 24 h, PK04 Diversity Set, profiling panel (AID 1172). Note: test concentration not given here. The following applies: HepG2 viability, higher = more signal. On the technique in general: Resazurin is reduced to fluorescent resorufin, in cell work by metabolically active cells.
A short description of test [2]: budding yeast growth changes without added modifier – OD600, strain BY4716, 24 h, basal condition, primary screen (AID 1173). The following applies: S. cerevisiae BY4716 growth, OD600, 24 h; higher = more signal, called active from +8 up or from −8 down.
A short description of test [3]: viability profiling in MM1S myeloma cells – cell-based, resazurin fluorescence, basal, 24 h, PK04 Diversity Set, profiling panel (AID 1174).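 Note: MM1S multiple myeloma cell line; test concentration not given here.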 To be noted: higher = more signal, called active from +8 up or from −8 down.
Test [4] addresses Dihydroorotate dehydrogenase (quinone), mitochondrial (Plasmodium falciparum (isolate 3D7)) (UniProt Q08210). The test can be described thus: inhibition of P. falciparum DHODH – biochemical, C-terminal His tag, absorbance 600 nm, primary screen (AID 1175).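 Note: recombinant parasite enzyme with a five histidine tag at its C terminus; test concentration not given here.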 To be noted: PfDHODH enzyme, DCIP absorbance 600 nm; higher = more signal, called active from +8 up or from −8 down.
Test [5] can be described thus: inhibition of PAO1 biofilm formation – strain PAO1, LB-PBS medium, absorbance 600 nm, primary screen (AID 1176). Note: test concentration not given here. The following applies: P. aeruginosa PAO1 growth/biofilm, A600, 12 h; higher = more signal.
Test [6] can be described thus: growth modulation of vineyard yeast isolate – strain RM11-1a, OD600, basal, 24 h, primary screen (AID 1177).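 Note: cultures grown under basal conditions with no added stressor; test concentration not given here.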 To be noted: S. cerevisiae RM11-1a growth, OD600, 24 h; higher = more signal, called active from +8 up or from −8 down.
A short description of test [7]: growth of efflux-deficient E. coli DRC39 – strain DRC39, OD650, 24 h, E. coli filamentation inducers, primary screen (AID 1178).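 Note: growth measured as culture turbidity by optical density at 650 nm; test concentration not given here.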 The following applies: E. coli DRC39 acrAB, higher = more signal, called active from +8 up or from −8 down.
Test [8] can be described thus: growth of efflux-deficient E. coli DRC39 – strain DRC39, OD650, 48 h, E. coli filamentation inducers, primary screen (AID 1179).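 Note: screen aims at cell division blockers that make cells filament.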 The following applies: E. coli DRC39 delta-acrAB growth, higher = more signal, called active from +8 up or from −8 down.
A short description of test [9]: viability profiling in RPMI8226 myeloma cells – cell-based, resazurin fluorescence, basal, 24 h, PK04 Diversity Set, profiling panel (AID 1180).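 Note: RPMI8826 multiple myeloma cell line at 5000 cells per well; test concentration not given here.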 The following applies: higher = more signal.
The target of test [10] is E3 ubiquitin-protein ligase XIAP (Homo sapiens) (UniProt P98170). The test can be described thus: small molecules binding XIAP protein – biophysical, small-molecule microarray, fluorescence 635 nm, primary screen (AID 1181).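 Note: score merges 667 nm emission and signal to noise over triplicate slides.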 To be noted: higher = more signal.
E3 ubiquitin-protein ligase XIAP (Homo sapiens), sequence (P98170 whole entry, looked up): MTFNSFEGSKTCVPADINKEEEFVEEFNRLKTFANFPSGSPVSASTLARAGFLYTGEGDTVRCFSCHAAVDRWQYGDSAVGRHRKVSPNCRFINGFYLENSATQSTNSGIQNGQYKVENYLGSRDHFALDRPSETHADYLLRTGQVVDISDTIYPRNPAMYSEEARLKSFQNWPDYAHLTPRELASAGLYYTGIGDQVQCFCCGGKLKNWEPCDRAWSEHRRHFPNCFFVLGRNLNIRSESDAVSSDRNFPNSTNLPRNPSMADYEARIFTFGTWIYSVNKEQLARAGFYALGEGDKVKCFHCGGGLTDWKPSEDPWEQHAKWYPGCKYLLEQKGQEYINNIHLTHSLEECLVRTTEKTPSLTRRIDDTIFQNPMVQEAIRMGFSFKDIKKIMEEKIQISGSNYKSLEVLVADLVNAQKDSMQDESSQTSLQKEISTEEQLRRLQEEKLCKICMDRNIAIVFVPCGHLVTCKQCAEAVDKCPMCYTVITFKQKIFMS

From PubChem BioAssay come the findings set out here.

Active and inactive are the calls of the source. Unless noted, the rule behind the calls is not given here.

Dihydroorotate dehydrogenase (quinone), mitochondrial (Plasmodium falciparum (isolate 3D7)), sequence (Q08210 whole entry, looked up): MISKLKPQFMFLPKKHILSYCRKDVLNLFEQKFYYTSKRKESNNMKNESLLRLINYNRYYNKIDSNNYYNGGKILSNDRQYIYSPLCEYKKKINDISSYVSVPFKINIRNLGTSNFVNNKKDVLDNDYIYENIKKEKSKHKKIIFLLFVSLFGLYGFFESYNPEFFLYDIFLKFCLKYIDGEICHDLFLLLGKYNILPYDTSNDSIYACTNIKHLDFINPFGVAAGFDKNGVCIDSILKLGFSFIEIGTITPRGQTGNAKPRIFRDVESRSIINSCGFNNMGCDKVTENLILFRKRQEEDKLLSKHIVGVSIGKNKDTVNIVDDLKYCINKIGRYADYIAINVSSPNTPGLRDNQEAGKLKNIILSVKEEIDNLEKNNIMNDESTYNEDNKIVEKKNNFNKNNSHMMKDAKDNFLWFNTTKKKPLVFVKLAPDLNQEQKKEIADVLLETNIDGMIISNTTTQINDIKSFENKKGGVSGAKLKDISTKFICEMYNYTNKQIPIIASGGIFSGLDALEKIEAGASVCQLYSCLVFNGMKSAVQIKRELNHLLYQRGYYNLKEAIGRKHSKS

`CCOC(=O)[C@H](Cc1ccccc1)NC(=O)CCC1CC(OC(=O)NCCc2ccc(F)cc2)CC2(CCCC(COC(=O)NCC(c3ccccc3)c3ccccc3)O2)O1` (stereo not given in full): the z-score is 0.506 in [1]; 0.167 (inactive) in [2]; -0.874 (inactive) in test [3]; 0.0494 (inactive) in [5]; 0.509 (inactive) in [6]; 0.565 (inactive) in test [7]. For the same molecule, the z-score in test [8] is -0.563 (inactive); in test [9], 0.489. The values for the composite z-score in [4] and in [10] were -0.219 (inactive) and -0.161, respectively.
Turning to `COC(=O)CC=C[C@H](C)[C@H](CO)NS(=O)(=O)c1ccc(C)cc1`, the z-score in test [1] is -0.502; in [2], -0.342 (inactive); in test [3] it was -0.701 (inactive); in test [5], 1.09 (inactive); in test [6], -0.513 (inactive); in test [7], -0.586 (inactive). For the same molecule, the z-score in test [8] was -0.6 (inactive); in test [9], 0.139. In addition, the figures for the composite z-score in [4] and in [10] were 0.0702 (inactive) and -0.123, respectively.
In the case of `CCOC(=O)C[C@H]1[C@H](OC(=O)c2ccc(C(=O)c3ccccc3)cc2)[C@@H](NC(=O)c2ccc(-c3ccccc3)cc2)c2cc(OCCCO)ccc2N1C(=O)c1ccc2ccccc2n1`, the z-score in test [1] was 0.206; in [2], -1.1 (inactive); in test [3], 0.38 (inactive); in test [5], -0.0998 (inactive); in test [6] it was -0.0276 (inactive); in [7], 0.254 (inactive). Moreover, the z-score in [8] was 1.23 (inactive); in test [9], 0.909. Besides, the results for the composite z-score in test [4] and in test [10] were -1.69 (inactive) and 0.119, respectively.
Take `CC(C)=CCCC(C)=CCON=C1[C@H]2CCn3c(=O)n(C)c(=O)n3[C@H]2[C@H](O)[C@@H]2O[C@H]12`: the z-score in test [1] was -0.653; in test [2], -0.777 (inactive); in test [3], -2.63 (inactive); in [5], -0.543 (inactive); in [6] it was 0.199 (inactive); in [7], 0.119 (inactive). The z-score in [8] is 0.214 (inactive); in test [9] it was -0.88. Besides, the figures for the composite z-score in [4] and in [10] were -0.251 (inactive) and 0.153, respectively.
Regarding `COC(=O)c1c(CC[C@@H](CO)NC(=O)N[C@H](Cc2ccccc2)Cn2cc(-c3ccccc3N)nn2)oc(C(C)=O)c1C(=O)OC`, the z-score was -0.601 in test [1]; -1.2 (inactive) in test [2]; 0.505 (inactive) in test [3]; -0.109 (inactive) in [5]; -0.053 (inactive) in test [6]; 1.18 (inactive) in [7]. In addition, the z-score in [8] was 0.561 (inactive); in [9], 0.336. For the same molecule, the values for the composite z-score in [4] and in [10] were -0.433 (inactive) and -0.127, respectively.
With `CN(C)C(=O)[C@@]1(Cc2ccccc2)N=C(c2ccc(OCCCO)cc2)O[C@H]1c1ccccc1CN=[N+]=[N-]`, the z-score was -0.412 in test [1]; -0.618 (inactive) in [2]; -1.23 (inactive) in test [3]; 0.535 (inactive) in test [5]; -0.112 (inactive) in [6]; -0.0193 (inactive) in test [7]. Moreover, the results for the z-score in test [8] and in test [9] were -0.139 (inactive) and -1.23, respectively. Besides, the composite z-score in test [4] is 0.519 (inactive); in [10], 0.215.
Turning to `CC1(C)OCC(C(O)C2=CCCCC2=O)CO1` (stereo not given), the z-score in [1] is -0.786; in test [2] it was -0.124 (inactive); in test [3], 0.665 (inactive); in test [5] it was 1.49 (inactive); in test [6], 0.205 (inactive); in test [7], -0.85 (inactive). For the same molecule, the z-score in [8] is -2.63 (inactive); in test [9], 0.297. For the same molecule, the values for the composite z-score in test [4] and in [10] were 0.523 (inactive) and -0.294, respectively.
In the case of `C#C[C@@H]1Oc2ccccc2S(=O)(=O)N2CCC[C@H]12`, the z-score is -0.768 in test [1]; -2.6 (inactive) in test [2]; -0.46 (inactive) in [3]; 0.0359 (inactive) in test [5]; 0.494 (inactive) in test [6]; -0.689 (inactive) in [7]. The z-score in [8] was -0.816 (inactive); in test [9] it was -0.776. The composite z-score was 0.515 (inactive) in test [4] and -0.38 in test [10].
Consider `COC(=O)[C@H](C)NC(=O)CCC1CC(OC(=O)NCCc2ccc(F)cc2)CC2(CCCC(COC(=O)NCC(c3ccccc3)c3ccccc3)O2)O1` (stereo not given in full), for which the z-score in test [1] is 0.725; in test [2], 0.718 (inactive); in test [3], 0.476 (inactive); in [5], 0.0251 (inactive); in test [6], 1.31 (inactive); in test [7], 1.06 (inactive). In addition, the values for the z-score in test [8] and in test [9] were 0.706 (inactive) and 0.809, respectively. For the same molecule, the composite z-score is -0.216 (inactive) in test [4] and -0.323 in [10].
Regarding `COC(=O)CC=C[C@@H](C)[C@H](OC)c1ccccc1Br`, the z-score in test [1] was -0.327; in test [2], -1.15 (inactive); in test [3], -0.397 (inactive); in [5], -0.655 (inactive); in test [6], 0.791 (inactive); in [7], 0.25 (inactive). For the same molecule, the z-score in test [8] is -0.129 (inactive); in test [9] it was 0.0866. For the same molecule, the composite z-score in [4] was -2.6 (inactive); in [10], -0.241.
